Source: article doi:10.1101/2024.03.05.583629

target: pT7_6His-AlfaTag-HOXD13 (human, UniProt P35453 263-343); assay: PADIT-seq; conditions: dsDNA, one strand shown
Sequence (P35453 263-343): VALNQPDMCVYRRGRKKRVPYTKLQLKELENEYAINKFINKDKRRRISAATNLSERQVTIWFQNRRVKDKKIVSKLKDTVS

| Sequence | binding signal [log2FC] |
| --- | --- |
| CTCGAGGATATCAAGATCTGGCCTCGGCTTTTTAAGCGGAACCTCTAGCTAGCCGACTCACTATAGGGATAATCGCCCTGAGCAAAGACC | 0.814 ± 0.0936 |
| CTCGAGGATATCAAGATCTGGCCTCGGCGCGATAAAAGGAACCTCTAGCTAGCCGACTCACTATAGGGATAATCGCCCTGAGCAAAGACC | 1.22 ± 0.0747 |
| CTCGAGGATATCAAGATCTGGCCTCGGCATTTTACCTGGAACCTCTAGCTAGCCGACTCACTATAGGGATAATCGCCCTGAGCAAAGACC | -0.0491 ± 0.129 |
| CTCGAGGATATCAAGATCTGGCCTCGGCTGCATAAAAGGAACCTCTAGCTAGCCGACTCACTATAGGGATAATCGCCCTGAGCAAAGACC | 1.39 ± 0.0891 |
| CTCGAGGATATCAAGATCTGGCCTCGGCTTTTTATAGGGAACCTCTAGCTAGCCGACTCACTATAGGGATAATCGCCCTGAGCAAAGACC | 3.37 ± 0.0926 |
| CTCGAGGATATCAAGATCTGGCCTCGGCTCTGTAAAAGGAACCTCTAGCTAGCCGACTCACTATAGGGATAATCGCCCTGAGCAAAGACC | 1.83 ± 0.0871 |
| CTCGAGGATATCAAGATCTGGCCTCGGCTTTTTAGATGGAACCTCTAGCTAGCCGACTCACTATAGGGATAATCGCCCTGAGCAAAGACC | 0.28 ± 0.11 |
| CTCGAGGATATCAAGATCTGGCCTCGGCGTTTTACTAGGAACCTCTAGCTAGCCGACTCACTATAGGGATAATCGCCCTGAGCAAAGACC | 2.96 ± 0.0769 |
| CTCGAGGATATCAAGATCTGGCCTCGGCCACCTAAAAGGAACCTCTAGCTAGCCGACTCACTATAGGGATAATCGCCCTGAGCAAAGACC | -0.327 ± 0.133 |
| CTCGAGGATATCAAGATCTGGCCTCGGCCTTTTATGAGGAACCTCTAGCTAGCCGACTCACTATAGGGATAATCGCCCTGAGCAAAGACC | 3.45 ± 0.0923 |
| CTCGAGGATATCAAGATCTGGCCTCGGCATTTTACCGGGAACCTCTAGCTAGCCGACTCACTATAGGGATAATCGCCCTGAGCAAAGACC | 1.17 ± 0.0862 |
| CTCGAGGATATCAAGATCTGGCCTCGGCATGGTAAAAGGAACCTCTAGCTAGCCGACTCACTATAGGGATAATCGCCCTGAGCAAAGACC | 1.03 ± 0.0704 |
| CTCGAGGATATCAAGATCTGGCCTCGGCCCGATAAAAGGAACCTCTAGCTAGCCGACTCACTATAGGGATAATCGCCCTGAGCAAAGACC | 1.27 ± 0.0909 |
| CTCGAGGATATCAAGATCTGGCCTCGGCCCACTAAAAGGAACCTCTAGCTAGCCGACTCACTATAGGGATAATCGCCCTGAGCAAAGACC | 1.42 ± 0.114 |
| CTCGAGGATATCAAGATCTGGCCTCGGCTCAATAAAAGGAACCTCTAGCTAGCCGACTCACTATAGGGATAATCGCCCTGAGCAAAGACC | 2.74 ± 0.0786 |
| CTCGAGGATATCAAGATCTGGCCTCGGCGTTTTAGACGGAACCTCTAGCTAGCCGACTCACTATAGGGATAATCGCCCTGAGCAAAGACC | -0.509 ± 0.117 |
| CTCGAGGATATCAAGATCTGGCCTCGGCATTTTAGTGGGAACCTCTAGCTAGCCGACTCACTATAGGGATAATCGCCCTGAGCAAAGACC | 1.61 ± 0.0939 |
| CTCGAGGATATCAAGATCTGGCCTCGGCTAGATAAAAGGAACCTCTAGCTAGCCGACTCACTATAGGGATAATCGCCCTGAGCAAAGACC | 0.188 ± 0.107 |
| CTCGAGGATATCAAGATCTGGCCTCGGCCGCCCATATGGAACCTCTAGCTAGCCGACTCACTATAGGGATAATCGCCCTGAGCAAAGACC | -0.841 ± 0.12 |
| CTCGAGGATATCAAGATCTGGCCTCGGCAATTTAAAAGGAACCTCTAGCTAGCCGACTCACTATAGGGATAATCGCCCTGAGCAAAGACC | 2.32 ± 0.0729 |
| CTCGAGGATATCAAGATCTGGCCTCGGCATTTTACCCGGAACCTCTAGCTAGCCGACTCACTATAGGGATAATCGCCCTGAGCAAAGACC | -0.0737 ± 0.0918 |
| CTCGAGGATATCAAGATCTGGCCTCGGCATTATAAAAGGAACCTCTAGCTAGCCGACTCACTATAGGGATAATCGCCCTGAGCAAAGACC | 2.37 ± 0.0729 |
| CTCGAGGATATCAAGATCTGGCCTCGGCGTTTTATGTGGAACCTCTAGCTAGCCGACTCACTATAGGGATAATCGCCCTGAGCAAAGACC | 2.96 ± 0.0773 |
| CTCGAGGATATCAAGATCTGGCCTCGGCATTTTACTGGGAACCTCTAGCTAGCCGACTCACTATAGGGATAATCGCCCTGAGCAAAGACC | 2.8 ± 0.0813 |
| CTCGAGGATATCAAGATCTGGCCTCGGCTAACTAAAAGGAACCTCTAGCTAGCCGACTCACTATAGGGATAATCGCCCTGAGCAAAGACC | -0.24 ± 0.119 |
| CTCGAGGATATCAAGATCTGGCCTCGGCGTTTTACTTGGAACCTCTAGCTAGCCGACTCACTATAGGGATAATCGCCCTGAGCAAAGACC | 1.25 ± 0.0875 |
